Results on 92 molecules are retold here after PubChem BioAssay AID1445 (SRMLSC, 2008).

The whole screen tested about 220,000 compounds, of which about 910 (0.41%) were called active. The entries come from a sample that favours actives as a whole. Results with a measured potency or affinity are listed apart. Values without a mark were called inactive.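 The calls were made as follows: active = primary inhibition above the hit cutoff, then over 50% inhibition at one or more dose response concentrations (cut at about 23% in these data, passing the limit was not always enough); inconclusive = conflicting primary data, or primary hits not chosen for dose response; inactive = low primary inhibition, or under 50% at every dose.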

This assay deals with Aminopeptidase N (Plasmodium falciparum (isolate 3D7)) (UniProt O96935). Put plainly: malaria alanyl aminopeptidase activity blockers – biochemical, fluorogenic H-Leu-NHMec substrate, 1536-well (AID 1445).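 Also: plate controls were DMSO full reaction for no effect and no enzyme background for full effect.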 The conditions noted are these: recombinant M1AAP, H-Leu-NHMec fluorogenic kinetic assay; at 30 µM, stronger effect = higher value unless noted.
Aminopeptidase N (Plasmodium falciparum (isolate 3D7)), sequence (O96935 whole entry, looked up): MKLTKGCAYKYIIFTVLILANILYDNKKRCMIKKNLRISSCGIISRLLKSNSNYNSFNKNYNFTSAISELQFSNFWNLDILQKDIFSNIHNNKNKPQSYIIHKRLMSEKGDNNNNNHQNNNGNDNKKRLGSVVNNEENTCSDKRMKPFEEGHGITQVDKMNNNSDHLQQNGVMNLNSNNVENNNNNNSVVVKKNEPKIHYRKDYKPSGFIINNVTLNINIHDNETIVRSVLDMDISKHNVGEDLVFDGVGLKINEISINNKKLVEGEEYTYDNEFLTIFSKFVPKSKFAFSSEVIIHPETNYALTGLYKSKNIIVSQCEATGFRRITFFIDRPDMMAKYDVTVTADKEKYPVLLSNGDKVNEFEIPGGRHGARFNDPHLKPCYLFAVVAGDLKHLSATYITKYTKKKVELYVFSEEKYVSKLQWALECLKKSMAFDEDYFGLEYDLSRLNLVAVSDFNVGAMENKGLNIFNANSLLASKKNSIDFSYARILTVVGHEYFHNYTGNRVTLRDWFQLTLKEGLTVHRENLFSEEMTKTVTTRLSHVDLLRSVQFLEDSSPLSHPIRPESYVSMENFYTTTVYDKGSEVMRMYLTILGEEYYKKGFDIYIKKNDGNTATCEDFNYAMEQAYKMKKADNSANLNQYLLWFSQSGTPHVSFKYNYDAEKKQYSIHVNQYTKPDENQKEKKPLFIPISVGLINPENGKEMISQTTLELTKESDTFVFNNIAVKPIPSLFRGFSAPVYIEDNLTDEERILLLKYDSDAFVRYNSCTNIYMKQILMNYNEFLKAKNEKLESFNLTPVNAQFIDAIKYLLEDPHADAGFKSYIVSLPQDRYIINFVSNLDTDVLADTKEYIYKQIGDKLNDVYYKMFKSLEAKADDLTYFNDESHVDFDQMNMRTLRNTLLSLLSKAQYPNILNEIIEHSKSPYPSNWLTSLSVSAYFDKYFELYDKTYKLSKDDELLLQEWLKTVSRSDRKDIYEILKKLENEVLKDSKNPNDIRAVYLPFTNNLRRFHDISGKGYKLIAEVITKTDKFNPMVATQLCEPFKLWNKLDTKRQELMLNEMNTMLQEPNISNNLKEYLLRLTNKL
A word on the inhibition: it is the relative decrease from the control value, in per cent. In the case of `CN(C1CCCCC1)S(=O)(=O)c1ccccc1`, the inhibition was -1.57%.

Turning to `O=C(O)c1ccc(/C=N/NC(=O)c2cc(-c3ccc4c5c(cccc35)CC4)n[nH]2)cc1`, the inhibition is 13.5%.

For the molecule `Cc1c(C(c2ccc(O)cc2)c2c(C)n(C)n(-c3ccccc3)c2=O)c(=O)n(-c2ccccc2)n1C`, the inhibition was -4.97%.

With `COc1ccc(S(=O)(=O)N2CCC(NC(=O)C(Cc3cccc(OC)c3OC)NC(C)=O)CC2)cc1` (configuration not stated), the inhibition was 12.2%.

In the case of `CCO/C=C1\C(=O)N(c2ccccc2)C(=O)c2ccccc21`, the inhibition is -1.51%.

Take `O=C(C1CC1)N1CCN(S(=O)(=O)c2ccc3c(c2)OCCO3)CC1`: the inhibition is 2.72%.

Take `NC(=O)Cn1c(-c2nonc2N)nc2ccccc21`: the inhibition was 2.36%.

On to `O=C(CCNC(=O)c1ccccc1)N=Nc1c(O)[nH]c2ccccc12`, for which the inhibition was 14%.

Regarding `O=c1[nH]c2cc(Cl)c([N+](=O)[O-])nc2[nH]1`, the inhibition was 11.7%.

Consider `O=C(Nc1ccc(F)cc1F)c1ccccc1-c1ccccc1`, for which the inhibition was -1.46%.

With `O=C(O)C(Cc1ccccc1)N1C(=O)/C(=C/c2cccnc2)SC1=S` (configuration not stated), the inhibition is 5.04%.

Consider `Cc1ccccc1CSc1nn2c(=O)c(C)nnc2s1`, for which the inhibition was 1.72%.

Take `CC1C(=O)CC(c2ccccc2)N(C)C1c1ccccc1` (configuration not stated): the inhibition was -1.3%.

Regarding `O=C1/C(=C/C=C/c2ccco2)SC(=S)N1c1ccc(O)cc1`, the inhibition is 15.5%.

As for `O=C(Nc1ccc(Cl)c(Cl)c1)C1CC(=O)N(c2ccc(Br)cc2)C1` (configuration not stated), the inhibition is -1.64%.

`COc1ccc2cc3cc(C(=O)NC(C)C)oc3nc2c1`: the inhibition is 13.4%.

As for `Cc1ccc(S(=O)(=O)/N=C2/C=C(Sc3ncn[nH]3)C(=O)c3ccccc32)cc1`, the inhibition was 14.9%.

Consider `Cc1c(C(=O)OC2CCCC2)[nH]c2c1C(=O)CC(c1ccco1)C2` (configuration not stated), for which the inhibition is 25.6% (active).

For `CSc1ccc(Cl)c(C(=O)NC2CCCC2)c1`, the inhibition was 1.66%.

For `O=C(CN(c1ccccn1)S(=O)(=O)c1ccccc1)Nc1ccccc1`, the inhibition was -0.68%.

As for `O=C(O)c1cccc(N2C(=O)c3ccc4c5c(ccc(c35)C2=O)C(=O)N(c2cccc(C(=O)O)c2)C4=O)c1`, the inhibition was 11.6%.

For `Cc1c(Cl)cnc(NC(=O)CSc2nncs2)c1Cl`, the inhibition was -1.74%.

As to `CCOc1cc(OCC)nc(S(C)(=O)=O)n1`, the inhibition is 2.35%.

With `CCn1c(CNC(=O)c2cccs2)nnc1SCC(=O)Nc1ccc(Cl)cc1`, the inhibition is 4.83%.

Turning to `Cc1ccc(COc2ccccc2-c2cc(C(=O)N/N=C/c3cccnc3)[nH]n2)cc1`, the inhibition is 4.58%.

Regarding `CCc1c(C)c2ccc(OCC(=O)N(C)C)c(C)c2oc1=O`, the inhibition was 0.38%.

Regarding `COc1ccc2cc1Oc1ccc(cc1)C[C@H]1c3c(cc4c(c3Oc3cc5c(cc3OC)CCN(C)[C@@H]5C2)OCO4)CCN1C`, the inhibition is 2.7%.

As to `Cc1ccc(NC2=C(Cl)C(=O)OC2OC(=O)c2ccco2)cc1C` (configuration not stated), the inhibition is 5.26%.

With `COc1cccc(/C=N/n2c(-c3cccs3)n[nH]c2=S)c1`, the inhibition was 4.5%.

As to `NC(=O)Cn1nc(C(F)(F)F)c2c1CCCC2`, the inhibition is 10.1%.

Regarding `CC(C)C(C)(C#N)NC(=O)CSc1nc2scc(-c3ccco3)c2c(=O)n1-c1ccccc1` (configuration not stated), the inhibition is 24.4% (active).

In the case of `O=C(Nc1nnc(C2CC2)s1)C1CCCO1` (configuration not stated), the inhibition is -7.06%.

Consider `CN(C)CCCNc1oc(-c2ccccc2)nc1C#N`, for which the inhibition was 5.83%.

With `Cc1cccc(C)c1NC(=O)c1sc(Cl)nc1C`, the inhibition is -2.07%.

As for `CC1(C)NC(=O)N(CCCCOc2ccccc2[N+](=O)[O-])C1=O`, the inhibition was 1.49%.

On to `O=C(Nn1c(-c2ccccc2)nc2ccccc2c1=O)C1CCC1`, for which the inhibition was 8.13%.

With `COCCn1c(SCC(=O)Nc2cccc(OC)c2)nc2c(oc3ccccc32)c1=O`, the inhibition was -5.31%.

With `COc1cccc(N2CC(O)Cn3c2nc2c3c(=O)n(CCCc3ccccc3)c(=O)n2C)c1` (configuration not stated), the inhibition was 2.82%.

As for `CC1=NN(c2nc(-c3ccc(C)cc3)cs2)C(=O)C1N=Nc1ccc2ccccc2c1` (configuration not stated), the inhibition is -4.56%.

On to `N#C/C(=C\c1cn[nH]c1-c1ccccc1)C(=O)NC1CCCCCC1`, for which the inhibition was 9.74%.

In the case of `O=C(O)c1ccc(-c2nc(-c3ccccc3)c(-c3ccccc3)[nH]2)cc1`, the inhibition is 23.1%.

As to `CC(/C=N/NC(=O)CNc1n[nH]c(=O)[nH]c1=O)c1ccccc1` (configuration not stated), the inhibition is 3.79%.

Regarding `CCOC(=O)CNS(=O)(=O)c1ccc2c3c(cccc13)C(=O)N2CC`, the inhibition was 7.58%.

For the molecule `O=C(CSc1nc2c(sc3ccccc32)c(=O)n1CCCN1CCOCC1)NCC1CCCO1` (configuration not stated), the inhibition is 1.22%.

With `CCn1c(COc2cccc(OC)c2)nnc1SCC(=O)Nc1cccc(OC)c1`, the inhibition was -3.8%.

Consider `Cn1cc(/C=C2\SC(=S)N(NC(=O)c3ccccc3)C2=O)c2ccccc21`, for which the inhibition is 3.01%.

Consider `CCOC(=O)COc1ccc2ccccc2c1/C=C/[N+](=O)[O-]`, for which the inhibition is 4.98%.

Regarding `O=C(CCCCl)OCc1cn(-c2ccc(Cl)cc2)nn1`, the inhibition was 8.74%.

Take `COc1ccc(C(c2c(C)n(C)n(-c3ccccc3)c2=O)c2c(C)n(C)n(-c3ccccc3)c2=O)cc1O`: the inhibition is 2.02%.

For `COc1ccc(OC)c(S(=O)(=O)N2CCC(C(=O)NCc3ccccc3OC)CC2)c1`, the inhibition was 3.04%.

With `CNc1oc(/C=C/c2ccccc2)nc1C#N`, the inhibition is 3.76%.

In the case of `CCOC(=O)N1CCN(C(=O)CCCOc2ccccc2)CC1`, the inhibition was 3.31%.

For `Cc1csc(SCC(=O)Nc2cccc(S(=O)(=O)N3CCOCC3)c2)n1`, the inhibition was 0%.

As to `CCCc1[nH]nc2c1C1(CCN(C(=O)OCc3ccccc3)CC1)C(C#N)=C(N)O2`, the inhibition was 3.73%.

As to `Cc1noc(NC(=O)c2ccccc2C(F)(F)F)c1C#N`, the inhibition was -0.81%.

For `N#Cc1c(-c2ccccc2)c(C#N)c2nc3ccccc3n2c1N`, the inhibition is 3.17%.

On to `CC12CCCCC1c1ccccc1C(=NCC(=O)O)N2` (configuration not stated), for which the inhibition is 2.45%.

As for `CC(=O)Nc1ccccc1-c1nc2ccc(C(=O)N3CCN(c4cc(C)ccc4C)CC3)cc2[nH]c1=O`, the inhibition is 4.66%.

Take `Cc1cc2cc(CCNC(=O)c3ccc(S(=O)(=O)N4CCOCC4)cc3)c(=O)[nH]c2cc1C`: the inhibition was 0.05%.

For `COc1ccc(/C=C2\N=C(SC)SC2=O)cc1OC`, the inhibition was -0.19%.

Turning to `N#CC(=NCc1cccnc1)C1=C(O)c2ccccc2C1=O`, the inhibition is -2.18%.

In the case of `CCCn1cc(S(=O)(=O)CC(=O)N2CCc3ccccc32)c2ccccc21`, the inhibition is -2.1%.

`COc1ccc(S(=O)(=O)NCCC(C)C)cc1OC`: the inhibition is -0.02%.

Consider `Cc1sc(NC(=O)CSc2nnc(-c3ccc(F)cc3)o2)c(C#N)c1C`, for which the inhibition is 16%.

For the molecule `COC(=O)CP(=O)(c1ccccc1)c1ccccc1`, the inhibition is 6.71%.

As to `COc1cc(N2CN=c3s/c(=C\c4ccccn4)c(=O)n3C2)cc(OC)c1OC`, the inhibition was 5.01%.

For `CCCNC(=O)C1CCN(S(=O)(=O)c2ccc3nc4c(c(C(=O)O)c3c2)CCCCC4)CC1`, the inhibition is 25.7% (active).

For `N#C/C(=C\c1ccc(O)cc1)c1nc2ccccc2o1`, the inhibition was 7.39%.

On to `Cc1ccccc1C(=O)OCc1nnc(-c2ccc(Cl)cc2)o1`, for which the inhibition is 1.13%.

Turning to `CN1C(=O)C(C(=O)NC(C)(C)C)C2c3ccccc3OC13CCCCC23` (configuration not stated), the inhibition was 24.3% (active).

In the case of `CSc1ccccc1C(=O)C1CCCN(C(=O)c2ccc(N3CCOCC3)cc2)C1` (configuration not stated), the inhibition was 0.54%.

Consider `Cc1cc2c(cc1C)NC(c1ccccn1)C1=C(CC(C)(C)CC1=O)N2` (configuration not stated), for which the inhibition was 23.3% (active).

Take `O=C1c2cc(S(=O)(=O)NCCO)ccc2-c2ccc(S(=O)(=O)NCCO)cc21`: the inhibition was 2.13%.

As for `O=C(CCn1nnc2ccccc2c1=O)N[C@@H](Cc1c[nH]c2ccccc12)C(=O)O`, the inhibition is 9%.

For the molecule `CC(C)(C)NC(=O)Cn1c(-c2nonc2N)nc2ccccc21`, the inhibition was 8.2%.

For `Cc1c(N2C(=O)/C(=C/c3ccccc3)SC2=S)c(=O)n(-c2ccccc2)n1C`, the inhibition was 13.6%.

As for `Cc1cccc(N(CC(=O)NC2CCCC2)C(=O)CS(=O)CC(=O)Nc2ccc3c(c2)OCO3)c1C` (configuration not stated), the inhibition was 6.68%.

In the case of `O=C(CCN1CCOCC1)NNC(=O)/C(=C/c1ccccc1)NC(=O)c1ccccc1`, the inhibition was 5.04%.

With `Cc1ccc(N/C=C2/Sc3ccccc3NC2=O)cc1`, the inhibition is -2.38%.

As for `CCOc1nonc1C(=N)/C(C(C)=O)=C(\C)O`, the inhibition was -1.51%.

As for `CSc1nnnn1-c1ccc(C(=O)O)cc1`, the inhibition was 5.73%.

Take `O=C(OC1CCOC1=O)c1ccc(Cl)c(S(=O)(=O)N2CCCCC2)c1` (configuration not stated): the inhibition was 1.33%.

As to `O=C(Cn1cc(C(F)(F)F)ccc1=O)N/N=C/c1ccccc1O`, the inhibition was 1.53%.

For the molecule `COc1ccc([N+](=O)[O-])cc1N(CC(O)CN1CCCCC1)S(=O)(=O)c1ccc(C)cc1` (configuration not stated), the inhibition is 8.41%.

As for `COc1cc2c(cc1OC)CN(C(=O)CSc1nc(C)cc(C)c1C#N)CC2`, the inhibition was 3.39%.

Consider `CCOC(=O)CNc1nc(Cl)nc(NC(C)(C)C)n1`, for which the inhibition was 5.43%.

Take `COC(=O)c1nc(N)sc1-c1ccc(Cl)cc1`: the inhibition was 7.93%.

For the molecule `O=C(CCCN1C(=O)S/C(=C\c2ccccc2)C1=O)NNC(=O)c1ccccc1O`, the inhibition is -1.57%.

Regarding `Cc1ccc(C2=NN(C(=O)CCC(=O)O)C(c3cccs3)C2)cc1` (configuration not stated), the inhibition is -2.92%.

Consider `Cc1cc(C)n(-c2nc3ccccc3nc2N2CCCC2)n1`, for which the inhibition was 7.98%.

As for `CCc1c(C)c2cc(Cl)c(O)c(CN3CCCCC3)c2oc1=O`, the inhibition was -1.01%.

As to `CCCCn1c(NC(=O)c2ccccc2)c(C#N)c2nc3ccccc3nc21`, the inhibition is 2.47%.
